Results reported in PubChem BioAssay AID1159580 (chemical genetic matrix, 2015).
Screen size: about 5,500 compounds; about 2,000 (36%) were called active. About 18% were inconclusive and are not listed. No stated cut-off is given here; in the data, active means normalized growth mostly below about 0.91 (no sharp cut-off); inconclusive means no clear call, values can overlap the other calls; inactive means mostly above about 0.92. The list shows a part of the results.

Test: chemical genetic growth profiling, strain panel (AID 1159580);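 further: tested at 20 µM; growth read once vehicle control cultures reached saturation at 30 °C; 1 = growth at the plate median or of vehicle wells; lower values mean less growth of the strain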
Conditions: S. cerevisiae deletion strains, growth OD

Measured: normalized growth

CCCCCCCCCCCCCCCCCCCCCCO
inactive: locus YHR030C, strain SLT2, active compounds read low 1.08 | locus YHR079C, strain IRE1, active compounds read low 0.973 | locus YJL095W, strain BCK1, active compounds read low 0.989 | locus YJR066W, strain TOR1, active compounds read low 0.967 | locus YLR113W, strain HOG1, active compounds read low 0.965 | locus YNL183C, strain NPR1, active compounds read low 0.916 | locus YOR231W, strain MKK1, active compounds read low 0.99 | locus YPL256C, strain CLN2, active compounds read low 0.99
